# Source: PubChem
# Hits are enriched below; roughly 2.4% of the tested compounds scored in any of these assays.
# HEK293 tox = qHTS of GLP-1 Receptor Inverse Agonists: Cytotox Screen. HEK293 cAMP-luciferase reporter cells, luminescence, 24 h. Potency, µM (series often up to 38.3 µM), for the others: at the highest dose activity change, negative = inhibition, actives largely listed as inhibitors. 410,000 compounds, 0.13% hits;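 also: loss of luciferase light is scored as toxicity; potency is read from the fitted curve at half-maximal effect; % is scaled to controls: 0 for no effect and ±100 for the full control effect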
#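 Cells in DMEM/10% Nu serum/1% pen-strep, 1536-well format. Pre-incubated 12 h, dosed with 23 nL compound, incubated a further 24 h. Luciferase detection, 12 min at room temp, luminescence.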
# PTHR1 agonist = qHTS for PTHR1 Agonists: Primary Screen; Parathyroid hormone/parathyroid hormone-related peptide receptor (Homo sapiens), Q03431; HEK293 GP2 PTHR1 cells, GloSensor cAMP luminescence, 1 h; Potency, µM (top dose mostly 115 µM), without a hit: top-dose activation, hits mostly activators; 410,000 compounds, 0.075% hits; AID 743266, 2014; also: potency is read from the fitted curve at half-maximal effect; nearly all actives have a fitted effect of over 55% in size
# Target sequence (Q03431 whole entry, looked up): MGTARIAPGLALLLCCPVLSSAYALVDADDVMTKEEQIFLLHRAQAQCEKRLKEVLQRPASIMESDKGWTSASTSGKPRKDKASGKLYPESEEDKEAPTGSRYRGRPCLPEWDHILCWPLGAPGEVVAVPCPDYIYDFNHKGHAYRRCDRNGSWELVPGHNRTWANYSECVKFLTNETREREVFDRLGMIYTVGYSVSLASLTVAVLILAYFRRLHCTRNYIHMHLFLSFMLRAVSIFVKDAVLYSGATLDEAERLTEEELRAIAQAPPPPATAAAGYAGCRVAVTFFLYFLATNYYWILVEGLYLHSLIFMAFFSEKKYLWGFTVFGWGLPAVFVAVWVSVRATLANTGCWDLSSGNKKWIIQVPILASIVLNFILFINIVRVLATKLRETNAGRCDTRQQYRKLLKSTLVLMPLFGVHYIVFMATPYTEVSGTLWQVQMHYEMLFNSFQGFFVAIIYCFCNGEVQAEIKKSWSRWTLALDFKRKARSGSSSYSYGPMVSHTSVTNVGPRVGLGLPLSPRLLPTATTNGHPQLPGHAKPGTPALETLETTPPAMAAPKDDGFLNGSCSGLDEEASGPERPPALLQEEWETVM
#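 HEK-293-derived GP2 cells expressing PTHR1 and a GloSensor cAMP reporter, 3,000/well, plated overnight, given luciferin plus IBMX (each 0.5 mM as added) for 1 h at 37 °C, then compound for 1 h at 37 °C. Luminescence was read after 15 min at room temperature.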
# GLP-1R agonist = qHTS of GLP-1 Receptor Agonists | AID 624172, 2012 | Glucagon-like peptide 1 receptor (Homo sapiens), P43220 | HEK293 GLP-1R CRE-luciferase, luminescence, 4-6 h; cells express a hypersensitive GLP-1R form | 380,000 compounds, 0.007% hits | Potency, µM (highest dose often 45.6 µM), without a hit: at the top dose activation, usual class: activators; also: potency is read from the fitted curve at half-maximal effect; % of control where 0% means no effect
# TRHR ag = qHTS for Small Molecule Agonists and Allosteric Enhancers of Human TRH Receptor: Primary Screen for Agonists; Thyrotropin-releasing hormone receptor (Homo sapiens), P34981; TRHR cells, calcium flux fluo-8, FDSS agonist mode; activation, % at 2 µM; 360,000 compounds, 0.18% hits; in the data active = activation above about 30%; also: 0% is about no effect
#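 Agonist-mode FDSS calcium read (Ex 480/Em 530, 1 s cycles) in 1536-well TRHR cells with fluo-8 dye, after 10-cycle baseline and 23 nL compound addition; TRH at EC20 (10 nM final) added afterwards for the enhancer phase.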
# GLP-1R inv ag = qHTS of GLP-1 Receptor Inverse Agonists (Inhibition Mode); Glucagon-like peptide 1 receptor (Homo sapiens), P43220; 410,000 compounds, 1.6% hits; HEK293 GLP-1R CRE-luciferase, luminescence, 24 h; GLP-1R form is constitutively active; Potency, µM (series often up to 38.3 µM), without a hit: top-dose activity change, negative = inhibition, usual class: inhibitors; also: potency is read from the fitted curve at half-maximal effect; % is scaled to controls: 0 for no effect and ±100 for the full control effect; nearly all actives have a fitted effect of over 55% in size
#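 Inverse agonists were sought by their lowering of basal cAMP reporter luciferase output in HEK293 cells stably carrying constitutively active human GLP-1R, after 24 h compound treatment.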
# TRHR enhancer = qHTS for Small Molecule Agonists and Allosteric Enhancers of Human TRH Receptor: Primary Screen for Enhancers; AID 493056, 2011; 360,000 compounds, 0.66% hits; Thyrotropin-releasing hormone receptor (Homo sapiens), P34981; TRHR cells, fluo-8 calcium fluorescence, EC20 TRH enhancement; enhancement, % at 2 µM; in the data active = enhancement above about 30%; also: 0% is about no effect
#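 Enhancer read-out: after compound pinning and an initial kinetic agonist-mode read, an EC20 of TRH (10 nM final) was injected and fluo-8 calcium signal (Ex 480/Em 530) followed at 1 s/cycle for 100 cycles in TRHR-expressing cells.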
# Numbers without * were called inactive; i = inactive; ? = inconclusive; · = not tested or not shown; [ ] = dose if it differs, or a comment. Unless noted, calls follow the shape of the dose curve; as a rule, active = well fitted curve in the direction sought with a large enough effect; inconclusive = small, poorly fitted or top-dose-only effect, or another doubt; inactive = no such curve, though single readings can be large; an effect the other way counts as inactive or inconclusive.
SMILES,HEK293 tox,PTHR1 agonist,GLP-1R agonist,TRHR ag,GLP-1R inv ag,TRHR enhancer
CCOC(=O)C1CCCN(C(=O)c2ccc(C(=O)c3ccccc3)cc2)C1 (stereo not given),-4%,-14%,5%,2,?,-1
O=C(c1ccc(CN2CCc3ccccc3C2)cc1)N1CCN(c2ccc(F)cc2)CC1,-28%,-23%,0%,·,2µM*,·
CC(C)OC(=O)c1c2c(n3ccccc13)C(=O)c1ccccc1C2=O,6%,-1%,8%,75*,48%,2
CCOC(=O)C(=CNc1cc(Cl)c(-c2ccco2)c(Cl)c1)C(=O)OCC,34%,i,12%,1,10µM*,-2
Cc1ccc(S(=O)(=O)NCCNC(=O)c2ccccc2)cc1,19%,-1%[57.5 µM],2%,0,17%,-1
O=C(c1ccccc1)N1N=C(C(F)(F)F)CC1(O)c1ccccc1 (stereo not given),-12%,i,4%,-2,?,38*
CCOC(=O)C(Sc1cc(-c2ccccc2)nc2ncnn12)C(C)=O (stereo not given),3.5µM*,i,1%,5,?,-2
NNc1ccc2c(C(F)(F)F)cc(C(F)(F)F)nc2n1,-17%,i,12%,1,27%,4
O=C(NN=Cc1c(O)ccc2ccccc12)c1ccncc1,13%,i,-3%,·,?,·
CCOc1ccc(C(=O)OCC(=O)NC(C)C)cc1,3%,i,5%,0,3%,5
O=C(NCC(c1ccco1)N1CCc2ccccc21)c1cccc([N+](=O)[O-])c1 (stereo not given),-5%,i,23%,0,10µM*,-5
CCOC(=O)C(C)/C(C)=N/NC(N)=S (stereo not given),0.56µM*,5%,-1%,0,?,2
O=C(N/N=C\c1c(O)ccc2ccccc12)c1ccc(O)cc1,?,2%,-4%,5,?,-4
COc1ccc(OC)c(CNC(=O)Cc2ccc(NC(=O)N3CCCCc4ccccc43)cc2)c1,-1%,-9%,·,-1,-25%,-2
Cc1ccc(C(=O)N2c3ccccc3N(Cc3ccccc3)C(=O)C2(C)C)cc1,26%,-22%[57.5 µM],0%,-1,11µM*,-11
COC(=O)c1ccc(NC(=O)N2CCc3c([nH]c4ccccc34)C2c2ccc(C)cc2)cc1 (stereo not given),-17%,?,·,-2,4.5µM*,2
C=CCn1c(NCc2ccccc2O)nc2ccccc21,-8%,i,2%,1,?,-4
CCCCCC(=O)N1C[C@@H](n2cc(-c3ccc(F)cc3)nn2)[C@H](O)C[C@@H]1c1ccccc1,-12%,-62%,8%,·,?,·
CCCC(=O)NCCc1nc2ccccc2n1CC(=O)c1ccccc1,5%[1.53 µM],16%,1%,0,5%,-2
CCN1C(=O)[C@H]2[C@@H](c3ccc(OC)cc3)N[C@]3(CCCN(Cc4cccn4C)C3=O)[C@H]2C1=O,-21%,-20%,-2%,·,-10%,·
CC(=O)Nc1nc(S(=O)(=O)c2ccc(C)cc2)c(Cl)s1,2%,-14%,9%,0,-18%,-4
Cc1ccccc1N(C(=O)c1cccs1)c1nc2ccccc2s1,21%,-17%,0%,0,2.2µM*,1
O=C(NN=C1CCCC1)c1[nH]c2ccc(Br)cc2c1-c1ccccc1,?,-11%,26%,4,5µM*,-3
Cn1ccnc1C(OC(=O)c1ccc(Cl)cc1)C(F)(F)F (stereo not given),15%,-5%,3%,0,1%,-11
CCCN(CCC)CC(O)CN(c1ccccc1)S(=O)(=O)c1ccc(C)cc1 (stereo not given),-24%,i,0%,0,?,2
SMILES,HEK293 tox,PTHR1 agonist,GLP-1R agonist,TRHR ag,GLP-1R inv ag,TRHR enhancer
CCNC(=S)N(CCO)Cc1cc2cc3c(cc2[nH]c1=O)OCO3,9%,i,5%,0,5%,34*
CC(C)c1ccc(NC(=O)C2CCCN2S(=O)(=O)c2ccc3nc(-c4ccccc4)[nH]c3c2)cc1 (stereo not given),-13%,-12%,·,1,8.9µM*,2
COc1cccc(CN(C)C(=O)c2ccccc2Sc2ccccc2C#N)c1OC,-11%,-13%,12%,-2,8.9µM*,-1
C=CC[C@H](CC(=O)N(CCO)Cc1ccccc1)C(=O)N[C@H](COC(=O)[C@@H](CC=C)Cc1ccc(F)cc1)C(C)(C)C,-25%,-32%,0%,·,10µM*,·
COC(=O)c1c(SC)nc2ccccc2c1OCc1ccc(C)cc1,6%,i,·,1,?,-2
CC1(C)CC(=O)CC2(C1)NCC(c1ccccc1)c1c2[nH]c2ccccc12 (stereo not given),-12%,-59%,8%,0,10µM*,-2
CC(C)(C)c1ccc(C(=O)NC(=S)NNC(=O)c2cccs2)cc1,-1%,-30%,-23%,34*,?,7
CCC(C)(C)C1CCc2[nH]nc(C(=O)NC3CCCC3)c2C1 (stereo not given),-9%,i,0%,0,?,-1
Cn1c(CCN2CCCCC2)nc2cc(NC(=O)COc3ccc(Cl)cc3)ccc21,?,-18%,11%,0,?,1
O=C(Cn1cnc([N+](=O)[O-])c1)Nc1cc(Oc2ccc(Cl)cc2Cl)cc([N+](=O)[O-])c1,?,-17%[57.5 µM],-50%,1,5.6µM*,1
O=C(c1ccc(CS(=O)Cc2ccc(Cl)cc2)o1)N1CCN(c2ccccc2F)CC1 (stereo not given),-12%,-14%,-3%,0,?,-4
CCOC(=O)c1c(NC(=O)c2c(-c3ccccc3)noc2C)sc(C)c1-c1ccccc1,17%,i,-2%,0,?,1
COC(=O)CN1C(=O)S/C(=C/c2ccc(N3CCCCC3)o2)C1=O,-7%,-59%,3%,56*,3%,20
C=CCC1NS(=O)(=O)OC(CCCC)C1O (stereo not given),3%,-21%,6%,0,14%,34*
NC(N)=N/N=C/c1ccc(Br)cc1,?,i,-5%,1,5µM*,3
